Experimental data: PubChem BioAssay (NCI)
About 79,000 compounds went through this panel and 15% of them were active in at least one assay; those are over-represented in the sample as a whole. Values without a mark were called inactive. Calls of active or inactive are those of the source. Cut-off read from the data, not from the text of the source: active = growth inhibition above about 70%; inactive = the rest.

Assays:
[1] = NCI Yeast Anticancer Drug Screen. Data for the rad50 strain (AID 155);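 note: 0% = growth of vehicle-only cultures of the same strain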; conditions: S. cerevisiae rad50 strain growth inhibition, stronger effect = higher value
Summary of the method: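 A DNA repair-deficient yeast mutant serves as the test organism; compound-induced growth inhibition is calculated against vehicle-treated cells.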

[2] = NCI Yeast Anticancer Drug Screen. Data for the mec2-1 strain (AID 157); conditions: S. cerevisiae mec2-1 strain, stronger effect = higher value
Summary of the method: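 Cells of the genetically defined mec2-1 yeast strain are incubated with test compound. Inhibition of growth is calculated against vehicle-treated controls.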

[3] = NCI Yeast Anticancer Drug Screen. Data for the sgs1 mgt1 strain (AID 161);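 note: 0% = growth of cultures given vehicle only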; conditions: S. cerevisiae sgs1 mgt1 strain, stronger effect = higher value
Summary of the method: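 Inhibition of yeast growth, normalised to vehicle-treated controls, is reported for a strain bearing genetic alterations in DNA damage repair.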

[4] = NCI Yeast Anticancer Drug Screen. Data for the cln2 rad14 strain (AID 165);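 note: 0% = growth equal to vehicle treated cultures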; conditions: S. cerevisiae cln2 rad14 strain, stronger effect = higher value
Summary of the method: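 The screen exposed genetically defined yeast (cln2 rad14) to test compounds and scored growth inhibition relative to vehicle-treated controls.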

[5] = NCI Yeast Anticancer Drug Screen. Data for the bub3 strain (AID 167); conditions: S. cerevisiae bub3 mutant strain, stronger effect = higher value
Summary of the method: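 Inhibition values come from growth of compound-treated mutant yeast normalised to vehicle-treated controls.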

[6] = NCI Yeast Anticancer Drug Screen. Data for the mlh1 rad18 strain (AID 175); conditions: S. cerevisiae mlh1 rad18 strain growth inhibition, stronger effect = higher value
Summary of the method: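 Compound-treated yeast growth, normalised to vehicle controls. Strain bears defined DNA repair mutations.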

[7] = at 5.0 µM (retest, dose inferred, filed as 0.5)
[8] = at 50.0 µM (retest, dose inferred, filed as 5.0)

SMILES | growth inhibition [1, 7] | growth inhibition [1, 8] | growth inhibition ([1]; at 50.0 µM) | growth inhibition [2, 7] | growth inhibition [2, 8] | growth inhibition ([2]; at 50.0 µM) | growth inhibition [3, 7] | growth inhibition [3, 8] | growth inhibition ([3]; at 50.0 µM) | growth inhibition [4, 7] | growth inhibition [4, 8] | growth inhibition ([4]; at 50.0 µM) | growth inhibition [5, 7] | growth inhibition [5, 8] | growth inhibition ([5]; at 50.0 µM) | growth inhibition [6, 7] | growth inhibition [6, 8] | growth inhibition ([6]; at 50.0 µM)
CCCCCCCCCCCC(=O)c1c(O)c2ccccc2oc1=O | 6% | -4% | 54.1% | 45% | 28% | 44.4% | 21% | -8% | 71.2% (active) | -14% | -7% | 22.3% | 0% | -21% | 43.8% | -4% | -4% | 68%
O=[N+]([O-])CCc1ccco1 | 3% | 0% | 74.8% (active) | 1% | -1% | 73.2% (active) | 2% | 2% | 47.4% | 3% | 0% | 56.2% | 4% | -4% | 95.2% (active) | 0% | -1% | 44.1%
CCCCCCCCCCN(CCCCCCCCCC)C(=O)COc1c2cc(C(C)(C)C)cc1Cc1cc(C(C)(C)C)cc(c1OCC(=O)N(CCCCCCCCCC)CCCCCCCCCC)Cc1cc(C(C)(C)C)cc(c1OCC(=O)N(CCCCCCCCCC)CCCCCCCCCC)Cc1cc(C(C)(C)C)cc(c1OCC(=O)N(CCCCCCCCCC)CCCCCCCCCC)C2 | 98% (active) | 92% (active) | 85.8% (active) | 98% (active) | 95% (active) | 89.3% (active) | 99% (active) | 95% (active) | 89% (active) | 98% (active) | 94% (active) | 87.3% (active) | 99% (active) | 94% (active) | 87.8% (active) | 97% (active) | 92% (active) | 84.8% (active)
CCCC(C)NCCCCCNc1cc(OC)cc2cccnc12 (configuration not stated) | 3% | 60% | 78.8% (active) | 2% | 22% | 48.5% | 25% | 62% | 71.6% (active) | 14% | 40% | 42% | 19% | 61% | 82.2% (active) | -19% | 11% | 76.5% (active)
S=C(S)NCCN1CCNC1=S | 10% | 76% (active) | 60.4% | 5% | 50% | 60.9% | 5% | 64% | 80% (active) | 2% | 18% | -5.05% | 14% | 95% (active) | 63.8% | 7% | 78% (active) | 77.1% (active)
CCCCCCCSCc1nc2ccccc2c(C)[n+]1[O-] | 2% | 99% (active) | 96.7% (active) | 3% | 98% (active) | 95.8% (active) | 0% | 98% (active) | 95.8% (active) | -3% | 98% (active) | 94.8% (active) | -2% | 99% (active) | 98% (active) | 3% | 98% (active) | 97.5% (active)
Cc1ccc(C2(O)c3ccccc3-c3ccccc32)cc1 | 4% | 98% (active) | 99.2% (active) | 8% | 100% (active) | 99.2% (active) | 15% | 99% (active) | 99.2% (active) | -9% | 99% (active) | 98.2% (active) | -8% | 99% (active) | 99.3% (active) | -4% | 98% (active) | 99% (active)
CCOC(=O)C1=C(c2ccccc2)OC(N)=C(C#N)C1c1ccc(C)cc1 (configuration not stated) | 4% | 25% | 77.1% (active) | 0% | 66% | 89.5% (active) | 10% | 64% | 92.5% (active) | -4% | 29% | 89% (active) | 1% | 50% | 80.1% (active) | -2% | 65% | 85.9% (active)
COC1/C=C\OC2(C)Oc3c(C)c(O)c4c(O)c(c5[nH]c(-c6ccccc6)nc5c4c3C2=O)NC(=O)/C(C)=C\C=C\C(C)C(O)C(C)C(O)C(C)C(OC(C)=O)C1C (configuration not stated) | 29% | 84% (active) | 88.5% (active) | 30% | 94% (active) | 91.1% (active) | 20% | 88% (active) | 91.7% (active) | 44% | 91% (active) | 88.6% (active) | 14% | 89% (active) | 88.6% (active) | 19% | 94% (active) | 90% (active)
